19 compounds from PubChem BioAssay (EPA / NIEHS) can be followed below.

Each structure is given as a SMILES string. Calls of active or inactive are those of the source. Rule for the calls: active = hit-call score of the fitted dose curve at least 0.9, where 1 is the maximum; inactive = score below 0.9.

Experiment [1] can be described thus: APR_HepG2_P-H2AX_72hr: Apredica 72-hour HepG2 Assay for H2AX Phosphorylation (AID 2282916).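 Note: phospho-histone H2A.x immunostain intensity per cell marking DNA damage.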 The conditions noted are these: imaging, actives raise or lower the signal. Summed up: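 Human hepatoma HepG2 cells are dosed across ten concentrations (0.39 to 200 uM, 0.5% v/v DMSO) and incubated 72 hr. Phospho-histone H2A.x is then detected by antibody staining alongside c-Jun and Hoechst, and quantified by automated fluorescence imaging.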

A short description of experiment [2]: APR_HepG2_MitoMembPot_72hr: Apredica 72-hour HepG2 Assay for Mitochondrial Membrane Potential (AID 2282917). Particulars: imaging, actives raise or lower the signal. Summed up:
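HepG2 cells dosed 72 hr with compound at 0.39–200 uM in duplicate, 0.5% v/v DMSO final. Mitochondria stained with 250 nM MitoTracker Red CMXRos for 30 min before formaldehyde fixation, imaged by high-content fluorescence; bidirectional fit versus DMSO.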

Experiment [3] can be described thus: APR_HepG2_MitoticArrest_72hr: Apredica 72-hour HepG2 Assay for Mitotic Arrest (AID 2282918). Particulars: high-content imaging, actives raise or lower the signal. Summed up: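 Mitotic arrest in HepG2 is scored from phospho-histone H3 staining after 72 hr dosing across 0.39–200 uM, with DMSO at 0.5% v/v. Nuclei are identified by Hoechst 33342 and fluorescence intensity is quantified per cell.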

The nature of experiment [4]: APR_HepG2_MicrotubuleCSK_72hr: Apredica 72-hour HepG2 Assay for Microtubule CSK Stabilty (AID 2282919). The conditions noted are these: HepG2 microtubule cytoskeleton, high-content imaging, actives raise or lower the signal. Summed up:
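HepG2, 72 hr cmpd exposure, 0.39–200 uM (10 pts, duplicate), 0.5% DMSO. 3.7% formaldehyde fix, 0.5% Triton perm, anti-alpha-tubulin/Cy5 plus Hoechst. HCS fluorescence intensity; bidirectional fit vs DMSO baseline; taxol as positive control.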

Experiment [5] is described as follows: APR_HepG2_P-H2AX_24hr: Apredica 24-hour HepG2 Assay for H2AX Phosphorylation (AID 2282920). Particulars: high-content imaging, actives raise or lower the signal. In short, it runs like this: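 Signal comes from a FITC-labeled secondary detecting phospho-histone H2A.x in fixed HepG2 cells, quantified by automated imaging at 20x. Dosing ran 24 hr across 0.39–200 uM with 0.5% v/v DMSO.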

The nature of experiment [6]: APR_HepG2_StressKinase_72hr: Apredica 72-hour HepG2 Assay for Stress Kinase (AID 2282921). Particulars: HepG2 stress kinase (phospho-c-Jun) imaging, actives raise or lower the signal. In short, it runs like this: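 After a 72 h compound treatment spanning 0.39 to 200 uM, formaldehyde-fixed cells are labelled for phosphorylated c-Jun and nuclei, imaged by automated fluorescence microscopy, and activity is fitted in both directions relative to DMSO controls.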

Experiment [7] in a line: APR_HepG2_StressKinase_24hr: Apredica 24-hour HepG2 Assay for Stress Kinase (AID 2282922). Particulars: HepG2 stress kinase (phospho-c-Jun) imaging, actives raise or lower the signal. Summed up:
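Read-out: phospho-c-Jun immunofluorescence (Cy3 secondary) quantified by high-content imaging at 20x, nuclei defined by Hoechst 33342. Human HepG2 liver cells dosed 24 hr, 0.39–200 uM, DMSO 0.5% v/v; gain or loss of signal fitted relative to DMSO.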

Experiment [8] in a line: APR_HepG2_p53Act_72hr: Apredica 72-hour HepG2 Assay for p53 Activation (AID 2282923).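 Note: average cellular p53 protein immunofluorescence intensity in HepG2 cells.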 The conditions noted are these: high-content imaging, actives raise or lower the signal. Summed up: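 Imaging-based endpoint: after 72 hr compound exposure (up to 200 uM, 0.5% DMSO), fixed and permeabilized monolayers were labelled with anti-p53 antibody and imaged; signal change in either direction was fitted relative to DMSO controls.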

Experiment [9] can be described thus: APR_HepG2_MitoMass_72hr: Apredica 72-hour HepG2 Assay for Mitochondrial Mass (AID 2282924).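 Note: MitoTracker Red CMXRos stain intensity per cell imaged as mitochondrial mass.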 Particulars: high-content imaging, actives raise or lower the signal. In short, it runs like this:
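Read-out: MitoTracker Red fluorescence intensity from automated imaging (20x, six fields per well) in human HepG2 liver cells. Dosing ran 72 hr, 0.39–200 uM, 0.5% DMSO; bidirectional curve fitting versus DMSO baseline.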

Experiment [10] in a line: APR_HepG2_NuclearSize_72hr: Apredica 72-hour HepG2 Assay for Nuclear Size (AID 2282925). The conditions noted are these: high-content imaging, actives raise or lower the signal. In short, it runs like this: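 Read-out: nuclear diameter from Hoechst 33342 images (ArrayScan, 20x, six fields/well), via cell-cycle image analysis. HepG2 were dosed 0.39–200 uM for 72 hr in 0.5% DMSO. Bidirectional fit relative to DMSO.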

Consider `CN(C)CCCN(C)CCCN(C)C`, for which the call in [1], in [2], in experiment [3], in experiment [4], in experiment [5] and in experiment [6] was inactive. In addition, the compound was called inactive in [7], in [8], in experiment [9] and in experiment [10].

With `Cc1cc(Cc2ccc(N)c(C)c2)ccc1N`, the result in experiment [1], in [2], in [3], in [4], in [5] and in [6] was inactive. The compound was called inactive in [7], in [8] and in [10].

Regarding `CC(C)c1cccc(C(C)C)c1NC(=O)NS(=O)(=O)c1cc(C(C)(C)O)co1`, the result in [1], in experiment [2], in experiment [3], in [4], in experiment [5] and in experiment [6] was inactive. Also, the call in experiment [7], in [8] and in experiment [10] was inactive.

Usually AC50 stands for the concentration giving half of the maximal activity seen. For `C=CCCCCCCCCCCCC`, the half-maximal activity concentration (AC50) was 98.6 µM (active) in experiment [1], 99 µM (active) in experiment [5], 98.5 µM (active) in experiment [6] and 93.4 µM (active) in [8]. Besides, the result in experiment [2], in experiment [3], in experiment [4], in experiment [7], in experiment [9] and in experiment [10] was inactive.

For the compound `O=C(O)CN(CC(=O)O)CC(=O)O`, the result in experiment [1], in experiment [2], in experiment [3], in experiment [4], in experiment [5] and in experiment [6] was inactive. Further, the compound was classed as inactive in [7], in [8] and in experiment [10].

Regarding `CCCCCCC(CCCCCCCCCCC(=O)OCC(COC(C)=O)OC(C)=O)OC(C)=O` (centres undefined), the call in experiment [1], in [2], in experiment [4], in experiment [5], in experiment [6] and in experiment [7] was inactive. The compound was classed as inactive in [8], in experiment [9] and in [10]. Further, the AC50 in [3] is 39.8 µM (active).

For the compound `O=C(O)c1[nH]n(-c2ccc(S(=O)(=O)O)cc2)c(=O)c1N=Nc1ccc(S(=O)(=O)O)cc1`, the compound was classed as inactive in [1], in experiment [2], in experiment [3], in [4], in experiment [5] and in [6]. Also, the call in experiment [7], in [8], in experiment [9] and in experiment [10] was inactive.

For the compound `CCOCCOCCO`, the result in experiment [1], in [2], in experiment [3], in experiment [4], in experiment [5] and in [6] was inactive. Also, the result in experiment [7], in experiment [8], in [9] and in experiment [10] was inactive.

Consider `CCCCCCCCCCCCCCOS(=O)(=O)O`, for which the half-maximal activity concentration (AC50) in experiment [1] was 110 µM (active); in experiment [2], 110 µM (active); in [3], 98.5 µM (active); in experiment [5] it was 114 µM (active); in experiment [8], 111 µM (active). The compound was called inactive in experiment [4], in experiment [6], in experiment [7] and in [10].

Take `OCC(CO)n1cnc(-c2ccc(F)cc2)c1-c1ccnc(Oc2ccccc2)n1`: the call in experiment [1], in [2], in experiment [3], in [4], in [5] and in experiment [6] was inactive. For the same compound, the call in [7], in experiment [8], in experiment [9] and in experiment [10] was inactive.

As to `CC1(C)C(=O)NC(=O)N1CO`, the result in [1], in experiment [2], in [3], in experiment [4], in experiment [5] and in experiment [6] was inactive. For the same compound, the compound was classed as inactive in experiment [7], in experiment [8] and in [10]. In experiment [9], the concentration at half-maximal activity (AC50) is 100 µM (active).

As to `Cc1cc(SC2=C(O)C[C@@](CCc3ccc(N)cc3)(C(C)C)OC2=O)c(C(C)(C)C)cc1CO`, the compound was called inactive in [1], in experiment [2], in [3], in experiment [4], in experiment [5] and in [6]. For the same compound, the compound was called inactive in experiment [7], in experiment [8], in experiment [9] and in experiment [10].

On to `CN(C)CCCN1c2ccccc2Sc2ccc(Cl)cc21`, for which the concentration at half-maximal activity (AC50) in [1] was 81.2 µM (active); in [2], 112 µM (active); in [3], 26 µM (active); in [5], 26 µM (active); in experiment [6] it was 107 µM (active); in [7], 25.2 µM (active). In [8], the AC50 was 100 µM (active). In addition, the compound was called inactive in experiment [4], in experiment [9] and in [10].

Consider `Nc1nc(Cl)nc2c1ncn2[C@H]1C[C@H](O)[C@@H](CO)O1`, for which the AC50 is 0.0288 µM (active) in experiment [1], 0.089 µM (active) in experiment [3], 0.551 µM (active) in [5] and 0.038 µM (active) in experiment [8]. Further, the result in experiment [2], in [4], in experiment [6], in [7], in experiment [9] and in [10] was inactive.

Turning to `CC(=O)S[C@H](C(=O)N[C@H]1Cc2ccccc2[C@H]2CCC[C@@H](C(=O)O)N2C1=O)C(C)C`, the call in [1], in experiment [2], in experiment [3], in experiment [4], in experiment [5] and in experiment [6] was inactive. Also, the outcome in [7], in experiment [8], in experiment [9] and in experiment [10] was inactive.

For the compound `COc1ccc(OC(F)(F)F)cc1CN[C@H]1CCCN[C@H]1c1ccccc1`, the AC50 was 28.3 µM (active) in [1]; 55.9 µM (active) in [2]; 17.7 µM (active) in experiment [3]; 32.6 µM (active) in experiment [5]; 28.8 µM (active) in experiment [6]; 24.3 µM (active) in experiment [8]. In addition, the call in [4], in experiment [7] and in experiment [10] was inactive.

As to `CC(C)(C)c1ccccc1`, the result in experiment [1], in [2], in [3], in experiment [4], in experiment [5] and in [6] was inactive. Besides, the call in [7], in experiment [8] and in [10] was inactive.

`S=c1[nH]c2ccccc2s1`: the call in [1], in experiment [3], in experiment [4], in [5], in [6] and in [7] was inactive. For the same compound, the compound was classed as inactive in experiment [8], in experiment [9] and in experiment [10]. Besides, the half-maximal activity concentration (AC50) in experiment [2] was 97.3 µM (active).

Take `O=C1O[C@H]([C@H](O)CO)C(O)=C1O`: the compound was called inactive in experiment [1], in [2], in [3], in [4], in experiment [5] and in experiment [6]. Also, the compound was classed as inactive in experiment [7], in experiment [8], in [9] and in experiment [10].
